Assay results from PubChem BioAssay (EPA / NIEHS).
Inconclusive results are not listed. The source made the active and inactive calls. How the source made its calls, unless noted: active means hit-call score of the fitted dose curve at least 0.9, where 1 is the maximum; inactive means score below 0.9.

target: Cellular tumor antigen p53 (Homo sapiens) (UniProt P04637); assay: ATG_p53_CIS: Attagene CIS-FACTORIAL HepG2 Assay for human p53 Transcription Factor (AID 2282994); conditions: HepG2 p53 cis-element reporter, Attagene mRNA; actives raise or lower the signal
Summary of the method: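 Read-out: reporter mRNA by RT-PCR plus capillary electrophoresis with fluorescence detection. Human HepG2 liver cells carried transfected multi-reporter cis-element constructs, dosed 24 h. Gain or loss of signal fitted bidirectionally against DMSO control.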

Cellular tumor antigen p53 (Homo sapiens), sequence (P04637 whole entry, looked up): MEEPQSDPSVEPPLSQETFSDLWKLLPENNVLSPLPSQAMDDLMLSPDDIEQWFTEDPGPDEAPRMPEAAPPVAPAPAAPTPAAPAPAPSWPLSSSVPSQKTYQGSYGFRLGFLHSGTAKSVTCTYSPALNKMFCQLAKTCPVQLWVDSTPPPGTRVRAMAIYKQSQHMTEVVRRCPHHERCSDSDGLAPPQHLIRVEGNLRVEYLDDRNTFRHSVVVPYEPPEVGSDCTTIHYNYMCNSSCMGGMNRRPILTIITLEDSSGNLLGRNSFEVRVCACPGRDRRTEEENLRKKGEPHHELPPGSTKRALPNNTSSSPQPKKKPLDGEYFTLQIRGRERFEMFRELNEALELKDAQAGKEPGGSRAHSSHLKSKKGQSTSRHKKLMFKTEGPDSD

Row | SMILES | outcome | AC50
1 | COc1ccc(C=O)cc1 | inactive | 
2 | O=C(c1ccccc1)C(Cl)Cl | inactive | 
3 | Nc1ccc(N=Nc2ccc(-c3ccc(N=Nc4c(S(=O)(=O)O)cc5cc(S(=O)(=O)O)c(N=Nc6ccccc6)c(O)c5c4N)cc3)cc2)c(N)c1 | inactive | 
4 | O=C(CCl)CCl |  | 58.6 µM (active)
5 | O=C(Cc1ccccc1)c1ccccc1 | inactive | 
6 | N#CCCO | inactive | 
7 | COC(=O)c1sccc1S(=O)(=O)NC(=O)Nc1nc(C)nc(OC)n1 | inactive | 
8 | COc1ccc(C=O)cc1OC | inactive | 
9 | CCC[CH2][Sn]([CH2]CCC)([CH2]CCC)[O]C(=O)c1ccccc1 | inactive | 
10 | C[C@H]1O[C@@H](O[C@H]2[C@@H](O)C[C@H](O[C@H]3[C@@H](O)C[C@H](O[C@H]4CC[C@@]5(C)[C@H](CC[C@@H]6[C@@H]5CC[C@]5(C)[C@@H](C7=CC(=O)OC7)CC[C@]65O)C4)O[C@@H]3C)O[C@@H]2C)C[C@H](O)[C@@H]1O | inactive | 
11 | O=C1C(Cl)=C(Cl)C(=O)c2ccccc21 | inactive | 
12 | COP(=O)(OC)O/C(=C\Cl)c1cc(Cl)c(Cl)cc1Cl |  | 161 µM (active)
13 | O=[N+]([O-])c1c(Cl)c(Cl)cc(Cl)c1Cl | inactive | 
14 | CN(CCCC(=O)c1cccnc1)N=O | inactive | 
15 | c1ccc(N=NNc2ccccc2)cc1 | inactive | 
16 | CC(=[OH+])/C=C(/C)[O-].CC(=[OH+])/C=C(/C)[O-].CC(=[OH+])/C=C(/C)[O-].[Fe] | inactive | 
17 | CCOP(=S)(OCC)SCCS(=O)(=O)CC | inactive | 
18 | Cn1sc(Cl)cc1=O | inactive | 
19 | CCCCCCCCSC(=O)Oc1cc(Cl)nnc1-c1ccccc1 | inactive | 
20 | CNC(=O)O/N=C/C(C)(C)S(C)=O (stereo unspecified) | inactive | 

Row | SMILES | outcome | AC50
21 | c1cc[c]([Hg][c]2ccccc2)cc1 | inactive | 
22 | O=C/C=C/c1ccccc1 | inactive | 
23 | Clc1nc(Cl)nc(Cl)n1 | inactive | 
24 | COS(=O)(=O)c1ccc(C)cc1 | inactive | 
25 | CCSC(C)CC1CC(=O)C(C(CC)=NOC/C=C/Cl)=C(O)C1 (stereo unspecified) | inactive | 
26 | C[C@H]1CCCC(=O)CCC/C=C/c2cc(O)cc(O)c2C(=O)O1 | inactive | 
27 | CCc1ccccc1C | inactive | 
28 | ClCc1ccccn1 | inactive | 
29 | O=C(NCO)NCO | inactive | 
30 | ClC1=C(Cl)[C@]2(Cl)[C@H]3[C@H]([C@H]4C=C[C@H]3C4)[C@@]1(Cl)C2(Cl)Cl | inactive | 
31 | O=C(Cl)c1ccc(Cl)cc1 | inactive | 
32 | N#CN=C(N)N | inactive | 
33 | COc1ccccc1OC | inactive | 
34 | COC[C@H](C)N(C(=O)CCl)c1c(C)csc1C | inactive | 
35 | COP(=O)(OC)OC | inactive | 
36 | CCC(=O)c1ccccc1 | inactive | 
37 | C=CC#N | inactive | 
38 | O=[N+]([O-])c1ccc2c3c(cccc13)CC2 | inactive | 
39 | CCC(C)c1cccc(C(C)CC)c1O (stereo unspecified) | inactive | 

read-out: not listed separately; assay: BSK_3C_uPAR: BioMAP Diversity Plus: 3C Assay for Urokinase-type plasminogen activator receptor (uPAR) Biomarker Activity (AID 2282998); conditions: BioMAP 3C HUVEC, uPAR biomarker ELISA; actives raise or lower the signal
Summary of the method: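 Values derive from bidirectional curve fitting relative to DMSO, which served as baseline of activity. uPAR was measured by ELISA in human umbilical vein endothelial primary cultures 24 h after compound addition.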

Row | SMILES | outcome | AC50
40 | COC(=O)c1sccc1S(=O)(=O)NC(=O)Nc1nc(C)nc(OC)n1 | inactive | 
41 | CCOP(=S)(OCC)SCCS(=O)(=O)CC | inactive | 
42 | Cn1sc(Cl)cc1=O | inactive | 
43 | CCSC(C)CC1CC(=O)C(C(CC)=NOC/C=C/Cl)=C(O)C1 (stereo unspecified) | inactive | 
44 | ClC1=C(Cl)[C@]2(Cl)[C@H]3[C@H]([C@H]4C=C[C@H]3C4)[C@@]1(Cl)C2(Cl)Cl |  | 3.97 µM (active)
45 | COC[C@H](C)N(C(=O)CCl)c1c(C)csc1C | inactive | 
46 | O=[N+]([O-])c1ccc2c3c(cccc13)CC2 |  | 20 µM (active)

read-out: not listed separately; assay: BSK_3C_VCAM1: BioMAP Diversity Plus: 3C Assay for Vascular cell adhesion molecule 1 (VCAM1) Biomarker Activity (AID 2282999); conditions: BioMAP 3C HUVEC, VCAM1 ELISA, cytokine-stimulated; actives raise or lower the signal
Summary of the method: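 Vascular primary endothelium (human umbilical vein) was exposed to chemicals and assayed 24 h later. VCAM-1 levels came from ELISA, with DMSO serving as baseline for bidirectional fitting.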

Row | SMILES | outcome | AC50
47 | COC(=O)c1sccc1S(=O)(=O)NC(=O)Nc1nc(C)nc(OC)n1 | inactive | 
48 | CCOP(=S)(OCC)SCCS(=O)(=O)CC | inactive | 
49 | Cn1sc(Cl)cc1=O |  | 36.1 µM (active)
50 | CCSC(C)CC1CC(=O)C(C(CC)=NOC/C=C/Cl)=C(O)C1 (stereo unspecified) | inactive | 
51 | ClC1=C(Cl)[C@]2(Cl)[C@H]3[C@H]([C@H]4C=C[C@H]3C4)[C@@]1(Cl)C2(Cl)Cl |  | 3.97 µM (active)
52 | COC[C@H](C)N(C(=O)CCl)c1c(C)csc1C | inactive | 
53 | O=[N+]([O-])c1ccc2c3c(cccc13)CC2 | inactive | 

read-out: not listed separately; assay: BSK_4H_Eotaxin3: BioMAP Diversity Plus: 4H Assay for Eotaxin 3 Biomarker Activity (AID 2283000); conditions: primary human endothelial cells (HUVEC); actives raise or lower the signal;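 on outcome: CCL26 protein level quantified by ELISA in parallel with SRB cytotoxicity check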
Summary of the method: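 Readout is Eotaxin-3 (CCL26) level by ELISA in primary human umbilical vein endothelial cells harvested 24 h after chemical exposure; activity fitted in both directions against DMSO control.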

Row | SMILES | outcome | AC50
54 | COC(=O)c1sccc1S(=O)(=O)NC(=O)Nc1nc(C)nc(OC)n1 | inactive | 
55 | CCOP(=S)(OCC)SCCS(=O)(=O)CC | inactive | 
56 | Cn1sc(Cl)cc1=O |  | 28.2 µM (active)
57 | CCSC(C)CC1CC(=O)C(C(CC)=NOC/C=C/Cl)=C(O)C1 (stereo unspecified) | inactive | 
58 | ClC1=C(Cl)[C@]2(Cl)[C@H]3[C@H]([C@H]4C=C[C@H]3C4)[C@@]1(Cl)C2(Cl)Cl |  | 20 µM (active)
59 | COC[C@H](C)N(C(=O)CCl)c1c(C)csc1C | inactive | 
60 | O=[N+]([O-])c1ccc2c3c(cccc13)CC2 | inactive | 

target: human Peroxisome Proliferator-activated Receptor alpha (PPARa), PPARA (gene 5465) (UniProt Q07869); assay: ATG_PPARa_TRANS: Attagene TRANS-FACTORIAL HepG2 Assay for human Peroxisome Proliferator-activated Receptor alpha (PPARa) (AID 2283001; active means hit-call score of the fitted dose curve at least 0.9, where 1 is the maximum;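 on AC50: potency for gain of reporter signal over DMSO so agonist or activator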); conditions: not given
Summary of the method: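 Exposure: 24 h, transiently transfected HepG2 cells. Endpoint: GAL4-UAS reporter mRNA, RT-PCR with capillary electrophoresis fluorescence. Baseline: DMSO; increases fitted.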

human Peroxisome Proliferator-activated Receptor alpha (PPARa), PPARA (gene 5465), sequence (Q07869 whole entry, looked up, the tested form may be a part): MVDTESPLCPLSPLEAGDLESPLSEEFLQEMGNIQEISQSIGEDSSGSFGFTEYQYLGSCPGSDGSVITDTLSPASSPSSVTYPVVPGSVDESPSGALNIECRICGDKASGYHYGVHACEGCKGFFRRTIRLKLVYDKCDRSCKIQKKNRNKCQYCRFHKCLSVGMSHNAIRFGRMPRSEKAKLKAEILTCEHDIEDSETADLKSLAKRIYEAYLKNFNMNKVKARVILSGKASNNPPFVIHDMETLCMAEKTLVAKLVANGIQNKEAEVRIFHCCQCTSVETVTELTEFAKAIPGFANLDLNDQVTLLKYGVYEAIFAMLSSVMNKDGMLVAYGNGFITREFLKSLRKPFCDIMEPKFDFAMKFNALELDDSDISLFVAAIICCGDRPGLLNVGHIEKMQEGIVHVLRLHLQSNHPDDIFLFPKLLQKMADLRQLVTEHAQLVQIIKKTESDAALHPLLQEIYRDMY

Row | SMILES | outcome | AC50
61 | COc1ccc(C=O)cc1 | inactive | 
62 | O=C(c1ccccc1)C(Cl)Cl | inactive | 
63 | Nc1ccc(N=Nc2ccc(-c3ccc(N=Nc4c(S(=O)(=O)O)cc5cc(S(=O)(=O)O)c(N=Nc6ccccc6)c(O)c5c4N)cc3)cc2)c(N)c1 | inactive | 
64 | O=C(CCl)CCl | inactive | 
65 | O=C(Cc1ccccc1)c1ccccc1 | inactive | 
66 | N#CCCO | inactive | 
67 | COc1ccc(C=O)cc1OC | inactive | 
68 | CCC[CH2][Sn]([CH2]CCC)([CH2]CCC)[O]C(=O)c1ccccc1 | inactive | 
69 | C[C@H]1O[C@@H](O[C@H]2[C@@H](O)C[C@H](O[C@H]3[C@@H](O)C[C@H](O[C@H]4CC[C@@]5(C)[C@H](CC[C@@H]6[C@@H]5CC[C@]5(C)[C@@H](C7=CC(=O)OC7)CC[C@]65O)C4)O[C@@H]3C)O[C@@H]2C)C[C@H](O)[C@@H]1O |  | 0.0564 µM (active)
70 | O=C1C(Cl)=C(Cl)C(=O)c2ccccc21 | inactive | 
71 | COP(=O)(OC)O/C(=C\Cl)c1cc(Cl)c(Cl)cc1Cl |  | 64.8 µM (active)
72 | O=[N+]([O-])c1c(Cl)c(Cl)cc(Cl)c1Cl | inactive | 
73 | CN(CCCC(=O)c1cccnc1)N=O | inactive | 
74 | c1ccc(N=NNc2ccccc2)cc1 | inactive | 
75 | CC(=[OH+])/C=C(/C)[O-].CC(=[OH+])/C=C(/C)[O-].CC(=[OH+])/C=C(/C)[O-].[Fe] | inactive | 
76 | CCCCCCCCSC(=O)Oc1cc(Cl)nnc1-c1ccccc1 | inactive | 

Row | SMILES | outcome | AC50
77 | CNC(=O)O/N=C/C(C)(C)S(C)=O (stereo unspecified) | inactive | 
78 | c1cc[c]([Hg][c]2ccccc2)cc1 | inactive | 
79 | O=C/C=C/c1ccccc1 | inactive | 
80 | Clc1nc(Cl)nc(Cl)n1 | inactive | 
81 | COS(=O)(=O)c1ccc(C)cc1 | inactive | 
82 | C[C@H]1CCCC(=O)CCC/C=C/c2cc(O)cc(O)c2C(=O)O1 | inactive | 
83 | CCc1ccccc1C | inactive | 
84 | ClCc1ccccn1 | inactive | 
85 | O=C(NCO)NCO | inactive | 
86 | O=C(Cl)c1ccc(Cl)cc1 | inactive | 
87 | N#CN=C(N)N | inactive | 
88 | COc1ccccc1OC | inactive | 
89 | COP(=O)(OC)OC | inactive | 
90 | CCC(=O)c1ccccc1 | inactive | 
91 | C=CC#N | inactive | 
